# A number with no mark means an inactive call.
# What was measured:
# Experiment in all cases: log2 ratio of Biotin-Ahx-Ub-VS probe labelling (fragment/DMSO); higher = less target engagement (more negative = stronger competition), active = hit call of the paper (q ≤ 0.05, log2 ratio ≤ -1)
# Details in all cases: compound concentration: 200 uM; treatment time: 3 h
# OTUD6B = target: T1, OTUD6B (UniProt Q8N6M0)
# T1 sequence (whole entry): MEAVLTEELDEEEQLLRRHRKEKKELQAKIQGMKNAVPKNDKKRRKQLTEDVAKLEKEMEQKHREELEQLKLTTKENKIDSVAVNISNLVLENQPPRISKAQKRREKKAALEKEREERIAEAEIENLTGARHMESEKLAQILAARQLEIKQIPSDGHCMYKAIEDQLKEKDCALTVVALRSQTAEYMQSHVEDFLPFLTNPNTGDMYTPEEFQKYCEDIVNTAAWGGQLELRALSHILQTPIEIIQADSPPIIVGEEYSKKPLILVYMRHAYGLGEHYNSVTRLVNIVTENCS
# Outline: (§1)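 Triplicate samples of HEK293T lysate, 495 µg each, received fragment at 200 µM or vehicle for 3 h, followed by Biotin-Ahx-Ub-VS (0.5 µM final) for 1 h. After NeutrAvidin enrichment of labelled DUBs and LysC/trypsin digestion, peptides were run by diaPASEF LC-MS/MS. The values are average log2 fragment/vehicle ratios from global-median-normalised Spectronaut label-free quantities, tested by unpaired t-test on proteins having ≥2 unique peptides.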
# OTUD7B = target: T2, OTUD7B (UniProt Q6GQQ9)
# T2 sequence (whole entry): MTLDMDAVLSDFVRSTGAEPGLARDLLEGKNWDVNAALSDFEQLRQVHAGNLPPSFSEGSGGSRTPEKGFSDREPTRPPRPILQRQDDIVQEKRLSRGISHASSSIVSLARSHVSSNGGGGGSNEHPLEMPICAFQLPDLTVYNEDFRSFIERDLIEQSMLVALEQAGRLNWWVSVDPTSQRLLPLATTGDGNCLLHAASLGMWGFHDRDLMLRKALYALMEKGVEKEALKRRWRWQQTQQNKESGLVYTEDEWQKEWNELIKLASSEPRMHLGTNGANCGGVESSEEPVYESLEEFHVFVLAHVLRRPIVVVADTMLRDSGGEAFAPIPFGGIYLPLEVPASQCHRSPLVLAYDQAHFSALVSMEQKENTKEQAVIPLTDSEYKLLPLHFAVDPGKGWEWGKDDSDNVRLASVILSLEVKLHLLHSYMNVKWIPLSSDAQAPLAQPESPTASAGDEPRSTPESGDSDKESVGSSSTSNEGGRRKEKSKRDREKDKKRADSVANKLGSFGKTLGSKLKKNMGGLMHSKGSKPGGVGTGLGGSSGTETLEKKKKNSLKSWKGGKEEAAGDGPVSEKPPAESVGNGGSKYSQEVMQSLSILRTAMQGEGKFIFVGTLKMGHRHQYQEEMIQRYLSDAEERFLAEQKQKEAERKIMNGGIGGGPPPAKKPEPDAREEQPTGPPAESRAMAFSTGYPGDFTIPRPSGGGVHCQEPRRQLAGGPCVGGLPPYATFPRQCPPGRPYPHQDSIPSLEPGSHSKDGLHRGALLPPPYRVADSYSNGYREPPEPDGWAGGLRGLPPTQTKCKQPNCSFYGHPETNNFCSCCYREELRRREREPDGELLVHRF
# Outline: as §1
# PRPF8 = PRPF8 (UniProt Q6P2Q9)
# Outline: as §1
# PSMD7 = target: T3, PSMD7 (UniProt P51665)
# T3 sequence (whole entry): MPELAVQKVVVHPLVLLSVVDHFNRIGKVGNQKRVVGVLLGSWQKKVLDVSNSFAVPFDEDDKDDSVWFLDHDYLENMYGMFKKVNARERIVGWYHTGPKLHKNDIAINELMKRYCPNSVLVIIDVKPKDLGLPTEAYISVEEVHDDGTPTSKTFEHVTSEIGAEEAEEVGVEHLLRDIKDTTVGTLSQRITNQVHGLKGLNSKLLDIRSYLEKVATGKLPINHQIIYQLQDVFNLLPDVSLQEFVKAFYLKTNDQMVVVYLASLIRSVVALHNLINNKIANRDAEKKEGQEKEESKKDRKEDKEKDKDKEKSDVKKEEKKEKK
# Outline: as §1
# UCHL1 = UCHL1 (UniProt P09936)
# Outline: as §1
# UCHL3 = target: T4, UCHL3 (UniProt P15374)
# T4 sequence (whole entry): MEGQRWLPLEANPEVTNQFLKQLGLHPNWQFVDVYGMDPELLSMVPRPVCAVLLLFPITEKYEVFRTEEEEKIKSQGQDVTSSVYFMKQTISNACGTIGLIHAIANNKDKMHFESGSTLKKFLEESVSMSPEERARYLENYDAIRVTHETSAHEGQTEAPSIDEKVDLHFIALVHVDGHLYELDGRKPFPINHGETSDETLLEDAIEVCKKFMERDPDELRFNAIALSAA
# Outline: as §1
# UCHL5 = target: T5, UCHL5 (UniProt Q9Y5K5)
# T5 sequence (whole entry): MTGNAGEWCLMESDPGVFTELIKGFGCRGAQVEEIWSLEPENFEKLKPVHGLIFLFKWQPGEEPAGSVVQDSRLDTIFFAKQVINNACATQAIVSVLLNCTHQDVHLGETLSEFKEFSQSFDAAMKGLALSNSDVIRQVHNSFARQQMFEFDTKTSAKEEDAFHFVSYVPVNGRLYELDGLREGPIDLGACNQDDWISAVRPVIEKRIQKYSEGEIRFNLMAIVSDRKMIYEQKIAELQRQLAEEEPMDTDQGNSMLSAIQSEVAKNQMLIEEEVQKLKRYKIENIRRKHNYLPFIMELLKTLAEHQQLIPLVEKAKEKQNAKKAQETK
# Outline: as §1
# USP10 = USP10 (UniProt Q14694)
# Outline: as §1
# USP15 = target: T6, USP15 (UniProt Q9Y4E8)
# T6 sequence (whole entry): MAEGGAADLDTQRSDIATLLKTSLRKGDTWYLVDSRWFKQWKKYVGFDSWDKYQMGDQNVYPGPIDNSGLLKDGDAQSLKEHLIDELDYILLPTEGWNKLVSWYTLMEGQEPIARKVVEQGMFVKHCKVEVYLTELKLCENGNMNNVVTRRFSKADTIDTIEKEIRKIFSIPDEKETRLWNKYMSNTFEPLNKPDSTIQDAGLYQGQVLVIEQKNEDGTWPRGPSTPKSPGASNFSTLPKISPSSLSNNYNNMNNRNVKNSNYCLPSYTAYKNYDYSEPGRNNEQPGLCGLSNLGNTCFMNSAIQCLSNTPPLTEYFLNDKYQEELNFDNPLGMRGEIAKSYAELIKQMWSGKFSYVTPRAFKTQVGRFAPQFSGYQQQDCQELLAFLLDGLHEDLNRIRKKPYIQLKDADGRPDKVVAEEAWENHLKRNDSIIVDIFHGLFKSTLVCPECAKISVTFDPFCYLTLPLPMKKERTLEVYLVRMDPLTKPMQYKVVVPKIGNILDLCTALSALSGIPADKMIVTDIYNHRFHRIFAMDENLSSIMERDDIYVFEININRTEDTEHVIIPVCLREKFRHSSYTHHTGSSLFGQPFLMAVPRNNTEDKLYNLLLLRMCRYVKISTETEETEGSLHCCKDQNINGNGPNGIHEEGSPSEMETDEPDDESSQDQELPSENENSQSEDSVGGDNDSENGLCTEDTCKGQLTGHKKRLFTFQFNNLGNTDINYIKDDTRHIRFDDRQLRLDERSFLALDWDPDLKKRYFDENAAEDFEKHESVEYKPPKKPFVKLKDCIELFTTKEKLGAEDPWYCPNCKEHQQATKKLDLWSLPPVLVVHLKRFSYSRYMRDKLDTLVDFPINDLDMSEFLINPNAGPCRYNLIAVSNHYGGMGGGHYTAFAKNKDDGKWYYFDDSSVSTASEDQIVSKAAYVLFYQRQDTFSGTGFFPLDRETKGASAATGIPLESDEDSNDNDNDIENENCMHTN
# Outline: as §1
# USP16 = USP16 (UniProt Q9Y5T5)
# Outline: as §1
# Chain of USP10 (Q14694 whole entry): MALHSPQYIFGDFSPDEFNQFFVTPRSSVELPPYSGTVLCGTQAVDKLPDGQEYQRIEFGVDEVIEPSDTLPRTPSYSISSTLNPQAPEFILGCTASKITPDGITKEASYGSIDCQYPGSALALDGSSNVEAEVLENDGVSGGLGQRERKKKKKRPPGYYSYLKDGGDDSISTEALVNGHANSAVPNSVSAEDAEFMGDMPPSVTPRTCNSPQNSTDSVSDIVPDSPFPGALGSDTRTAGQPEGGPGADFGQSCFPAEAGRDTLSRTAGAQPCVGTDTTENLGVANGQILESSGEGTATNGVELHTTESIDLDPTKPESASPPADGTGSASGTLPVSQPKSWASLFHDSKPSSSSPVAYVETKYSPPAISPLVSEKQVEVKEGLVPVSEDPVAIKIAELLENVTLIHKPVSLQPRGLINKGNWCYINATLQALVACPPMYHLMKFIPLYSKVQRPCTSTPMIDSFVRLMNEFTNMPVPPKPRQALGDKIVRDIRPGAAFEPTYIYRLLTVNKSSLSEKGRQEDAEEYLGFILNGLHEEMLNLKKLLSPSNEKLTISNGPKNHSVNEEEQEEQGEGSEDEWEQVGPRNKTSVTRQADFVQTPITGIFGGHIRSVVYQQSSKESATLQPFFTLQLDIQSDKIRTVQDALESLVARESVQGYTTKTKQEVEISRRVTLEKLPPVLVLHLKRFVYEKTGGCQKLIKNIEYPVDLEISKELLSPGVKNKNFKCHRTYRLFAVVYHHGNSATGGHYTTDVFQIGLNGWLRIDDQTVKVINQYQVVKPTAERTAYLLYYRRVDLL
# Chain of USP16 (Q9Y5T5 whole entry, looked up): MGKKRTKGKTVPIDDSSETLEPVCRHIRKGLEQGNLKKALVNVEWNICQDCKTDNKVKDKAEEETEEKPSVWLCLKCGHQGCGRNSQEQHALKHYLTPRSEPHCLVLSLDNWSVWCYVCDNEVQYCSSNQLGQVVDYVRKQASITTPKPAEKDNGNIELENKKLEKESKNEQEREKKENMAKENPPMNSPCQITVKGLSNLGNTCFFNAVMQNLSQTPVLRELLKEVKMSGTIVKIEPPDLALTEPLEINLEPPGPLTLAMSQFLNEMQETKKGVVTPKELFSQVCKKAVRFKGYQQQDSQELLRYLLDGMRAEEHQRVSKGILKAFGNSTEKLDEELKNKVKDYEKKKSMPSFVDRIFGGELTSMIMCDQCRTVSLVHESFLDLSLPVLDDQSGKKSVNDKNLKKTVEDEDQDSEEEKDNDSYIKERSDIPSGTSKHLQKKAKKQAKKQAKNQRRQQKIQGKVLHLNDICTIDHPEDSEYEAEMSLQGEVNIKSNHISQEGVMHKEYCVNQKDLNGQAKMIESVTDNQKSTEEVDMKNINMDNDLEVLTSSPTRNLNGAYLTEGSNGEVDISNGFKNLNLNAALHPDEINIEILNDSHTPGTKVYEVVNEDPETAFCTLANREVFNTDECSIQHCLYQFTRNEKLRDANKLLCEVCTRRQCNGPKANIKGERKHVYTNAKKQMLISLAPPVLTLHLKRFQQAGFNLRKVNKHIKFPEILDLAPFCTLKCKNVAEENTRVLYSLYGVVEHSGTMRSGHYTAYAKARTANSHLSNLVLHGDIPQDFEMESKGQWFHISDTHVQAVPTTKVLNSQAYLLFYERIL
# Chain of UCHL1 (P09936 whole entry, looked up): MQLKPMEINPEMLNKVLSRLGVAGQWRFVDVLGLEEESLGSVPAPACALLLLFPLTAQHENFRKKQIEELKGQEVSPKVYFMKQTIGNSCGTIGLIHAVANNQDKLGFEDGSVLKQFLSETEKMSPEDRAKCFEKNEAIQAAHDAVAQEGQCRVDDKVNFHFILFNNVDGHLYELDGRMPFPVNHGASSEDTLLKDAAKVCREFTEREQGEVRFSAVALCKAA
structure (smiles),measurement,setting,value
O=C(CCl)NCC1(c2ccccc2)CC1,log2 ratio of Biotin-Ahx-Ub-VS probe labelling,OTUD6B,-0.042
same,log2 ratio of Biotin-Ahx-Ub-VS probe labelling,OTUD7B,-0.82
same,log2 ratio of Biotin-Ahx-Ub-VS probe labelling,PRPF8,-0.155
same,log2 ratio of Biotin-Ahx-Ub-VS probe labelling,PSMD7,-0.151
same,log2 ratio of Biotin-Ahx-Ub-VS probe labelling,UCHL1,-1.22 (active)
same,log2 ratio of Biotin-Ahx-Ub-VS probe labelling,UCHL3,0.255
same,log2 ratio of Biotin-Ahx-Ub-VS probe labelling,UCHL5,-0.245
same,log2 ratio of Biotin-Ahx-Ub-VS probe labelling,USP10,0.00549
same,log2 ratio of Biotin-Ahx-Ub-VS probe labelling,USP15,-0.107
same,log2 ratio of Biotin-Ahx-Ub-VS probe labelling,USP16,0.0406
